PINK1 modulator = PINK1 expression modulation; PINK1 immunofluorescence, high-content cytometry, 24 h; Potency, µM (top dose mostly 76.6 µM), inactives show at the top dose activation (PINK1 increase), most hits filed as activators; hit rate 0.2% among 410,000; AID 624263; active = well fitted activation curve with a large enough effect; inconclusive = small, poorly fitted or top-dose-only effect; cell line not stated here; note: % of control where 0% means no effect; nearly all actives have a fitted effect of over 65% in size
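PINK1 protein level read as immunofluorescence by microplate cytometer in a fixed, stained stable cell line after 24 h exposure to five compound concentrations, with CCCP as control.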
ALOX12 inh = inhibitors of human 12S-lipoxygenase ALOX12; P18054; purified 12hLO, xylenol orange hydroperoxide absorbance; Potency, µM (doses to about 108 µM), for the others: top-dose activity change, negative = inhibition, actives largely listed as inhibitors; hit rate 1.1% among 580,000; note: % is set by controls: 0 for no effect and ±100 for the full control effect
Target sequence (P18054 whole entry, looked up): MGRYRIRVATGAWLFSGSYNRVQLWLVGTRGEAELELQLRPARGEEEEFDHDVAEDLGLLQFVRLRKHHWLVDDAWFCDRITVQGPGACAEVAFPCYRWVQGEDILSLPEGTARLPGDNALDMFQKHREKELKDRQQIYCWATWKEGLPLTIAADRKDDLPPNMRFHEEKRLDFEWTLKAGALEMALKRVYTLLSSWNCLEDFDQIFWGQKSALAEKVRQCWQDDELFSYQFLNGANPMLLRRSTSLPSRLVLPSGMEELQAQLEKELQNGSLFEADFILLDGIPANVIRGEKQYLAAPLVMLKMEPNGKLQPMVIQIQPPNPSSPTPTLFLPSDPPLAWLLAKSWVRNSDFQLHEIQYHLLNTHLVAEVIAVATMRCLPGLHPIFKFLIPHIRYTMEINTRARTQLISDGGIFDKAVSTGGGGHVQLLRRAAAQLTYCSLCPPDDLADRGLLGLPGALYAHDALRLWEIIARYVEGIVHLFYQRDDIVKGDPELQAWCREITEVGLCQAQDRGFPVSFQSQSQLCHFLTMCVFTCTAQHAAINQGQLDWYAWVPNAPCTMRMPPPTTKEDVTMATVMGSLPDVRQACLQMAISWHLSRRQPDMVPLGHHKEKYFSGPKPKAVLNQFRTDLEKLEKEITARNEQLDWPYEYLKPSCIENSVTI
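Purified human 12hLO (150 nM final) in 25 mM Hepes, 0.01% Triton X-100, pH 7.0 was preincubated 15 min at room temperature with compound. Then 40 uM arachidonic acid was added, 30 min. Hydroperoxide was read by Fe-XO absorbance ratio 573/405 nm.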
SW480 rereplic = induces DNA re-replication in SW480 colon adenocarcinoma cells. SW480 DNA re-replication, Hoechst DNA content imaging, 48 h. Potency, µM (doses to about 46.1 µM), inactives show top-dose re-replication activation, hits mostly activators. hit rate 1.8% among 340,000. AID 624297; note: % of control where 0% means no effect; nearly all actives have a fitted effect of over 55% in size
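Hoechst fluorescence of nuclei (405 nm excitation, 500-530 nm emission) measured by plate-scanning imager after 48 hr compound exposure at 37 C; re-replication scored as increased number of nuclei with elevated intensity.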
KB-V1 cytotox = KB-V1 MDR subline cytotoxicity; KB-V1 MDR cells viability, CellTiter-Glo, 72 h; Potency, µM (series often up to 46.1 µM), usual class: cytotoxic; hit rate 3.4% among 400,000; AID 1347076; note: % is set by controls: 0 for no effect and ±100 for the full control effect; nearly all actives have a fitted effect of over 60% in size
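KB-V1 cells (P-gp-expressing MDR subline of KB-3-1) in phenol-red-free DMEM with 10% FBS were exposed to library compounds over a concentration series for 72 h at 37 degrees C. Viability read by CellTiter-Glo luminescence; concentration-effect curves fitted after normalization.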
KB-3-1 tox = KB-3-1 parental cell cytotoxicity. KB-3-1 viability, CellTiter-Glo ATP luminescence, 72 h. Potency, µM (top dose mostly 46.1 µM), actives largely listed as cytotoxic. hit rate 1.4% among 400,000. AID 1347075; note: % is set by controls: 0 for no effect and ±100 for the full control effect; nearly all actives have a fitted effect of over 60% in size
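Multi-concentration cytotoxicity screen in KB-3-1 cells grown in DMEM lacking phenol red with 10% FBS. After 72 h at 37 °C with compound, ATP-dependent luminescence was recorded.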
MCF10A rereplic = DNA re-replication induction in MCF 10a cells; MCF 10A DNA re-replication, Hoechst nuclear intensity, 48 h; Potency, µM (top dose mostly 46.1 µM), for inactives: at the top dose activity, positive = re-replication, most hits filed as activators; hit rate 2.9% among 350,000; AID 624296; note: % of control where 0% means no effect; nearly all actives have a fitted effect of over 50% in size
* marks the source's active call; other numbers are inactive results; i = inactive; ? = inconclusive; nt = no result given; [ ] = dose if it differs, or a comment. Rows were chosen to be rich in hits. Some 5.8% of all compounds tested hit in one or more screens of this group. Unless noted, calls come from the whole dose curve; as a rule, active = well fitted curve in the direction sought with a large enough effect; inconclusive = small, poorly fitted or top-dose-only effect, or another doubt; inactive = no such curve, though single readings can be large; an effect the other way counts as inactive or inconclusive. Potency is the fitted concentration of half-maximal effect.

SMILES	PINK1 modulator	ALOX12 inh	SW480 rereplic	KB-V1 cytotox	KB-3-1 tox	MCF10A rereplic
Nc1nc(=O)n(C2OC(CO)C(O)C2O)cc1F (configuration not stated)	0.0%	10.7%	nt	i	i	nt
CC(C)n1ncc2c(C(=O)Nc3ccc(Br)cc3F)c3c(nc21)CCC3	nt	2.8%	nt	nt	nt	nt
NCC1CCN(c2nc3ccccc3c3c2CCCC3)CC1	-2.0%	?	?	14.6µM*	23.1µM*	?
CC1=CC(=NOC(=O)/C=C/c2ccccc2)C=C(C)C1=O	?	1.8%	?	i	?	?
CCS(=O)(=O)N1CCC(NC(=O)c2cccc(NC(=O)c3cccs3)c2)CC1	nt	4.9%	nt	nt	nt	nt
Cc1cc(C)c2c(=O)[nH]c(SCC(=O)c3ccc(C(C)C)cc3)nc2n1	6.8%	-14.5%	-6.1%	16.4µM*	i	?
COc1ccccc1C(=O)NC1CC2CCC1C2 (configuration not stated)	nt	-39.5%	nt	nt	nt	nt
CN(CC(=O)Nc1ccc(Cl)c(Cl)c1)C(=O)c1ccccc1SCC(=O)N1CCCC1	1.0%	-29.7%	nt	i	i	nt
NC(=O)c1ccc(COC(=O)c2cc3ccccc3[nH]2)cc1	nt	-37.9%	nt	nt	nt	nt
CCN1C(=O)/C(=C\N2CCN(C)CC2)SC1=S	-1.4%	?	-4.8%	i	i	-4.1%
O=C(c1ccccc1)N1CCCC(C(=O)N2CCc3ccccc3C2)C1 (configuration not stated)	1.5%	-19.3%	-16.8%	i	i	9.2%
CCOC(=O)c1nc(NCc2ccccc2OCC)c2ccccc2n1	nt	-2.5%	nt	nt	nt	nt
O=C(O)CN1CCN(CC(=O)O)CCN(CC(=O)O)CCN(CC(=O)O)CC1	0.1%	-11.7%	-7.3%	i	i	-4.4%
CCN(CC)[C@H]1[C@@H]2OC[C@@H](O2)[C@@H](NCC2CCCCC2)[C@@H]1O	nt	6.6%[176 µM]	nt	nt	nt	nt
CCOc1ccccc1Oc1c(C)oc2cc(OCC(=O)Nc3ccc(O)cc3C)ccc2c1=O	nt	-1.9%	nt	nt	nt	nt
Cc1nn(-c2ccccc2)c(Cl)c1/C=N/Nc1nc2ccccc2[nH]1	3.4%	-0.2%	?	?	?	7.31µM*
COc1ccc(-c2cc(-c3ccccc3O)[nH]n2)cc1	-1.3%	141.8%	-0.3%	i	i	?
Cc1ccc(/C=C2/Sc3ccc(C(=O)NCc4ccccn4)cc3NC2=O)cc1	28.2µM*	11.1%	?	i	i	?
O=C(CSCc1ccc(Br)cc1)Nc1ccc(S(=O)(=O)N2CCOCC2)cc1	-3.5%[38.3 µM]	9.0%	-2.8%	20.6µM*	i	-4.2%
COc1ccc(C(C(=O)NC2CCCC2)N(C(=O)c2snc(-c3ccc(F)cc3)c2N)c2ccc(F)cc2)cc1 (configuration not stated)	15.8µM*	-1.8%	16.4µM*	?	?	?
CCN(CC)S(=O)(=O)c1cc(C(=O)NC2CCCCC2)ccc1C	-1.1%[38.3 µM]	0.0%	-2.4%	13µM*	i	14.7%
CCC(C)NCC(=O)Nc1ccc(-c2nc3cc(NC(=O)CNC(C)CC)ccc3o2)cc1 (configuration not stated)	0.3%	0.0%	?	?	?	17.2%
S=C1NC2=C(CCc3ccccc32)C(c2ccccc2)N1 (configuration not stated)	nt	15.8µM*	nt	nt	nt	nt
CCOc1ccc(/C=C/C2=NNC(=O)CC2)cc1	0.3%	0.6%	15.0%	1.84µM*	i	0.6%
CCN(C(=O)CCc1nc(-c2ccc(OC)cc2)no1)c1cc(OC)ccc1OC	0.6%	0.0%	0.3%	16.4µM*	?	-13.7%
SMILES	PINK1 modulator	ALOX12 inh	SW480 rereplic	KB-V1 cytotox	KB-3-1 tox	MCF10A rereplic
COc1cc(-c2nc(-c3ccc(NC(=O)c4ccc(Br)o4)cc3)no2)cc(OC)c1OC	6.1%[38.3 µM]	-21.2%	16.7%	?	i	5.17µM*
CCOC(=O)/C(C#N)=C/Nc1cc(C(=O)OCC)cc2c(OC)c(OC)ccc12	1.4%	-19.8%	23.1µM*	i	i	2.59µM*
COc1ccc(S(=O)(=O)N2CCN(c3cc(-c4ccccc4)nc4ncnn34)CC2)cc1	-7.0%[38.3 µM]	14.7%	-2.7%	23.1µM*	?	-3.2%
CC(c1ccccc1)N(C)S(=O)(=O)c1cccc2nsnc12 (configuration not stated)	nt	-4.8%	nt	nt	nt	nt
CC1CCc2sc3ncn4nc(C(=O)NCc5ccco5)nc4c3c2C1 (configuration not stated)	8.4%	-7.1%	-5.0%	6.51µM*	i	1.8%
c1ccc(OCCN2CCNCC2)cc1	2.1%	?	-5.7%	i	i	9.9%
CC1CCN(S(=O)(=O)c2ccc(-c3nc(C#N)c(NCCCN4CCOCC4)o3)cc2)CC1	nt	9.6%	nt	nt	nt	nt
Cc1ccc(SCCSc2nc(N)cc(=O)[nH]2)cc1	0.9%	14.2%	-2.9%	8.2µM*	i	16.8%
CC(C)(C)S(=O)N1Cc2cc(C(=O)NCc3ccc4c(c3)OCO4)nc(-c3cccc(-c4cc5ccccc5o4)c3)c2[C@@H]1CCO (some centres not stated)	-0.5%	?	nt	i	?	nt
COc1cc(C(=O)N2CCCN(c3nc4cc(C)ccc4cc3C#N)CC2)cc(OC)c1OC	4.4%[38.3 µM]	-16.7%	-5.0%	18.4µM*	i	?
Cc1ccc(Nc2nc(CSc3nnc(-c4ccccc4C)n3C)cs2)cc1	0.9%	6.8%	-65.0%	6.51µM*	?	?
CCC(NC(=O)c1ccc(N(C)C)cc1)c1ccc(C)cc1 (configuration not stated)	nt	-25.4%	nt	nt	nt	nt
CCc1nnc(SCC(=O)Nc2cc(OC)cc(OC)c2)c2cc3sccc3n12	nt	6.8%	nt	nt	nt	nt
Cc1cccc(NC(=S)N(C)Cc2cn(C)c3ccccc23)c1	4.0%	-22.4%	-5.2%	?	i	22.9%
Clc1ccccc1Cn1nnc2c(Nc3ccccc3)ncnc21	-3.5%[38.3 µM]	-25.4%	-2.5%	i	i	13µM*
COc1cc(/C=C2\SC(N3CCc4ccccc4C3)=NC2=O)cc(OC)c1OC	17.0%	-14.9%	-4.7%	2.31µM*	?	?
CCC(=O)N1CCN(c2ccccc2NC(=O)c2ccc(C#N)cc2F)CC1	nt	12.9%	nt	nt	nt	nt
CNCc1ccc(-c2ccc(Br)cc2)o1	nt	28.2µM*	nt	nt	nt	nt
COc1ccc(C(=O)N2CCN(C(=O)c3cn(C)c4ccccc34)CC2)cc1OC	nt	-6.2%	nt	nt	nt	nt
Cc1nc(N2CCc3ccccc3C2)[nH]c(=O)c1CCC(C)C	11.2µM*	-14.6%	-6.6%	i	i	-6.2%
COc1cc(Br)cc(C=Nc2cccc(C(F)(F)F)c2)c1O	-2.0%	-21.3%	-0.7%	i	?	20.6µM*
COc1ccc([C@H]2C[C@@H](n3cc(C4CC4)nn3)[C@H](O)CN2CC2CCCCC2)cc1	29.0%	0.0%	nt	?	16.4µM*	nt
Cc1ccc(C)c(N2CCN(Cc3nnnn3C3CCCCC3)CC2)c1	0.3%	?	14.3%	23.1µM*	i	?
